# PREPL inhibitor – PREPL enzyme inhibitors, primary screen, biochemical, fluorescence polarization; actives 0.68% (n = 320,000); inhibition, % at 5.96 µM; Prolyl endopeptidase-like (Homo sapiens), Q4J6C6; AID 2751, 2010; recombinant PREPL, fluorescence polarization activity-based probe; in the data active means inhibition above about 43%;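 further: 0% = enzyme with DMSO and 100% = wells lacking enzyme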
# PME-1 primary – PME-1 inhibitors via competitive probe labeling, primary screen, biochemical, fluorescence polarization, FP-Rh probe, HTS; Protein phosphatase methylesterase 1 (Homo sapiens), Q9Y570; recombinant PME-1; inhibition, % at 5.9 µM; actives 0.53% (n = 320,000); AID 2130, 2009;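 active means inhibition above the campaign mean of all compounds plus 3 SD, cut at about 26% in these data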;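 further: competitive labeling of PME-1 active site by serine hydrolase directed probe; 0% = PME-1 with DMSO and 100% = wells lacking PME-1 enzyme; inhibitors block probe labeling so polarization falls and inhibition rises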
# Target sequence (Q9Y570 whole entry, looked up): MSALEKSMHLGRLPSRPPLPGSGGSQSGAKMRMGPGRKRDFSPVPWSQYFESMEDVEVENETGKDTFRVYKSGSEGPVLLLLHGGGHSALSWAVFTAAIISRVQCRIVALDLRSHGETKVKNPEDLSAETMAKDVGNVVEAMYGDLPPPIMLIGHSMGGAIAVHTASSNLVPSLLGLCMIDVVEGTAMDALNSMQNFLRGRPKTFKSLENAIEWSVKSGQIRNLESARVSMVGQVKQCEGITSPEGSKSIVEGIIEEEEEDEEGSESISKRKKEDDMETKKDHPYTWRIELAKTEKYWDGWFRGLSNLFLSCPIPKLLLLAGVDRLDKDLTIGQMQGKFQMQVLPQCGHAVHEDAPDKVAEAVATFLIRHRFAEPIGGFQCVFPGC
# Fam108B counter – mouse Fam108B serine hydrolase inhibitors, primary screen, counter-screen for RBBP9 inhibitor project, biochemical, fluorescence polarization; inhibition, % at 9.51 µM; recombinant Fam108B, FP-Rh probe fluorescence polarization; actives 0.33% (n = 300,000); AID 1947, 2009;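 active means inhibition above the screen mean inhibition plus 3 SD, computed separately per campaign, cut at about 18% in these data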;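 further: inhibitors lower polarization as less probe binds the enzyme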
# LYPLA1 inh – LYPLA1 inhibitors, primary screen, counter-screen for PME1 inhibitor project, biochemical, fluorescence polarization, FP-Rh probe ABPP; Acyl-protein thioesterase 1 (Homo sapiens), O75608; recombinant LYPLA1; inhibition, % at 5.9 µM; actives 0.16% (n = 320,000);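 active means inhibition above the mean of all tested compounds plus 3 SD, set per campaign, cut at about 14% in these data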;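 further: inhibitors block serine hydrolase probe labeling of LYPLA1 so polarization falls; 0% = enzyme with DMSO and 100% = wells lacking LYPLA1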
# GSTO1 inh – inhibitors of recombinant GSTO1, primary screen, counter-screen for RBBP9 inhibitor project, biochemical, fluorescence polarization | activity-based probe fluorescence polarization | inhibition, % at 5.96 µM | actives 1.1% (n = 300,000);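 active means inhibition above the campaign mean inhibition plus 3 SD, cut at about 35% in these data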;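 further: 0% = GSTO1-1 with DMSO and 100% = wells lacking GSTO1-1 enzyme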
# LYPLA2 counter – LYPLA2 inhibitors, primary screen, counter-screen for PME1 inhibitor project, biochemical, fluorescence polarization, FP-Rh probe ABPP | AID 2177, 2009 | recombinant LYPLA2 | inhibition, % at 5.9 µM | actives 0.38% (n = 320,000) | Acyl-protein thioesterase 2 (Homo sapiens), O95372;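 active means inhibition above the screen-wide mean plus 3 SD, limit set per campaign, cut at about 26% in these data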;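 further: 0% = LYPLA2 with DMSO and 100% = wells lacking LYPLA2 enzyme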
# Target sequence (O95372 whole entry, looked up): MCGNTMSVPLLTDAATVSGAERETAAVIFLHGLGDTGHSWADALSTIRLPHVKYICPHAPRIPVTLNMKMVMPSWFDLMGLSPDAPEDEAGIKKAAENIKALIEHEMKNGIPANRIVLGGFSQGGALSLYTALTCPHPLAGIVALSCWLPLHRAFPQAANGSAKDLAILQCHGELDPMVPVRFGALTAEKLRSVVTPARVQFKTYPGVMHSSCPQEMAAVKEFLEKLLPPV
# GSTO1 inh conf – GSTO1 inhibitor hit confirmation, counter-screen for RBBP9 inhibitor project, biochemical, fluorescence polarization, triplicate. recombinant GSTO1, probe fluorescence polarization. shares compounds with GSTO1 inh. actives 54% (n = 2,400). inhibition, % at 5.96 µM;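 active means inhibition above the primary screen's cutoff, its mean inhibition plus 3 SD, cut at about 35% in these data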;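 further: loss of polarization as inhibitors block binding of rhodamine sulfonate ester activity probe; 0% = GSTO1 with DMSO and 100% = wells lacking GSTO1 enzyme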
# GSTO1 ABPP inh – inhibitors of purified human GSTO1, late-stage follow-up, biochemical, gel ABPP, SE-Rh probe, percent inhibition; shares compounds with GSTO1 inh; recombinant GSTO1, gel ABPP SE-Rh probe fluorescence; inhibition, % at 1 µM; actives 30% (n = 130); AID 463110, 2010;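 active means inhibition of the enzyme GSTO1 above about 75%, limit read from the data; inactive means inhibition below that limit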
# * hit, by the source's call; nt = not tested or not shown. In the library only some 2% were active in any assay of this set; here they are far more common.
SMILES,PREPL inhibitor,PME-1 primary,Fam108B counter,LYPLA1 inh,GSTO1 inh,LYPLA2 counter,GSTO1 inh conf,others
O=C(C1CCN(S(=O)(=O)c2cccnc2)CC1)N1CCN(c2ccccc2Cl)CC1,3.8,8.3,1.2,3.3,6.5,7.5,nt,
COc1ccc2c(c1)CC/C(=C\Nc1ccc3c(c1)OCO3)C2=O,37.1,31.8*,12.0,1.5,68.7*,0.1,62.0*,
COCc1cc(C)nc(SCC(=O)c2ccc(O)c(O)c2)c1C#N,20.9,-15.3,-1.6,-6.1,47.6*,-2.7,14.3,
COc1ccc(OC)c(NC(=O)Nc2ccccc2C)c1,1.1,12.9,1.6,2.0,9.0,-1.1,nt,
O=S(=O)(c1ccc(F)cc1)N1CCN(C(=S)NCC2CCCO2)CC1 (centres undefined),2.5,-7.2,-1.4,-1.2,5.8,-0.7,nt,
CC1(C)Nc2ccc(O)cc2-c2c1ssc2=S,14.6,1.6,5.5,1.3,63.0*,4.2,25.2,
Cn1c(=O)oc2cc(NC(=O)CCl)ccc21,-6.2,-3.8,-2.1,-3.0,76.0*,-6.3,86.7*,
CCOC(=O)N1CC=C2C(C#N)=C(N)C(C#N)(C#N)[C@H](c3ccsc3)[C@H]2C1,-1.2,10.5,-1.3,0.2,1.4,3.2,nt,
CCCc1ccc2oc(C(=O)N(C)Cc3nccs3)c(C)c2c1,15.5,1.3,1.1,4.2,5.6,6.7,nt,
CCOCCCNC(=O)CN1C(=O)NC(Cc2c[nH]c3ccccc23)C1=O (centres undefined),14.1,-0.5,0.1,0.6,4.9,4.4,nt,
O=C(CSc1nnc(CNc2ccccc2)o1)c1ccc2c(c1)OCCO2,-3.5,4.1,-1.5,2.5,40.2*,2.1,30.1,
COc1ccc2nc(C)cc(SCC(=O)N/N=C/c3ccc(O)c(O)c3)c2c1,38.0,5.2,-0.3,-1.1,51.3*,-1.7,4.3,
CNC1=C(N(C(C)=O)c2ccc(Br)cc2)C(=O)c2ccccc2C1=O,18.1,19.2,10.2,3.4,72.6*,1.2,63.3*,
COc1ccc(OC)c(NC(=O)Nc2ccc(O)c3ccccc23)c1,11.2,12.9,6.1,-11.0,61.4*,-3.3,-7.0,
CC(C)(C)NC(=O)CN1CCN(C(=O)CCl)CC1,3.7,0.3,-4.8,0.1,81.7*,-0.4,96.1*,GSTO1 ABPP inh=33.0
C[C@@H]1CN([C@@H](C)CO)C(=O)c2cc(NC(=O)Nc3ccc4c(c3)OCO4)ccc2O[C@H]1CN(C)S(=O)(=O)c1ccc(F)cc1,37.7,nt,nt,nt,nt,nt,nt,
Cc1ccc(C=C2C(Cl)=C(Cl)C(Cl)=C2Cl)cc1,-13.6,2.4,9.4,-0.4,45.1*,4.8,14.6,
CC1=C(CC(=O)c2ccc(Cl)cc2)C(=O)c2ccccc2C1=O,32.0,5.3,6.1,-8.5,44.5*,-2.1,13.8,
CCOc1cc(/C=C2\C(=N)N3N=C(S(=O)(=O)CC)SC3=NC2=O)ccc1OC(=O)c1ccco1,38.3,-7.8,-3.2,-6.5,-5.5,-6.9,nt,
Cc1nnc(N/N=C/c2c(O)n(-c3cccc(C(F)(F)F)c3)c(=O)c3ccccc23)[nH]c1=O,11.7,2.4,13.9,-0.5,39.1*,1.5,18.6,
Cc1cc(C)n(/N=C\c2c(O)ccc3ccccc23)c(=O)c1C(N)=O,13.4,-3.8,-2.2,0.4,42.9*,9.9,6.3,
Nc1ccc(NC(=O)NC2CCCCC2)cc1[N+](=O)[O-],-1.4,4.4,3.3,1.0,-7.4,-0.2,nt,
O=C1[C@@H]2Cc3c([nH]c4ccccc34)C(c3ccc([N+](=O)[O-])cc3)N2C(=O)CN1C1CC1 (some centres undefined),6.3,4.6,-0.1,3.5,5.9,0.6,nt,
Cc1noc(C)c1S(=O)(=O)Nc1ccc2c(c1)C(=O)N([C@H](C)CO)C[C@H](C)[C@@H](CN(C)C(=O)Nc1ccccc1)O2,9.1,nt,nt,nt,nt,nt,nt,
O=C(OCC(=O)N1CCCC1=O)c1nc(Cl)c(Cl)c(Cl)c1Cl,-2.6,-6.3,-0.4,-3.3,39.9*,-6.1,24.1,
SMILES,PREPL inhibitor,PME-1 primary,Fam108B counter,LYPLA1 inh,GSTO1 inh,LYPLA2 counter,GSTO1 inh conf,others
Nc1ccccc1C(=O)NCCCN1CCOCC1,-7.3,-0.4,-1.6,1.8,3.2,-2.6,nt,
COC(C[C@@H]1O[C@H]1[C@H](O)[C@@H](C)OCc1ccccc1)OC,-0.2,-6.3,-1.6,4.8,39.8*,6.5,6.5,
C=C1CCC[C@]2(C)C[C@H]3OC(=O)C(CNCCN(CC)CC)[C@H]3CC12 (some centres undefined),0.7,-5.7,-0.1,2.0,-2.9,1.9,nt,
CCCc1cc(=O)[nH]c(SCC(=O)N2CCN(S(=O)(=O)c3ccc(Cl)cc3)CC2)n1,20.7,5.4,10.1,-4.1,16.7,5.1,nt,
COCCSc1nnc(NC(=O)CCS(=O)(=O)c2ccccc2)s1,-2.0,1.5,0.7,2.3,1.4,-2.6,nt,
CC(/C=C1\SC(=S)N(NS(=O)(=O)c2ccccc2)C1=O)=C\c1ccccc1,-0.3,-0.1,2.6,-0.8,40.2*,-3.2,31.8,
O=S(=O)(c1ccc(Cl)cc1)N1CCC2(CC1)CO2,7.2,0.0,0.1,1.0,96.5*,-5.8,105.5*,GSTO1 ABPP inh=64.0
COc1ccc2c3c(cccc13)N(C)N=C2C,37.4,7.2,3.4,-0.7,70.0*,0.0,64.0*,
CCCN(CC(=O)Nc1ccccc1C)C(=O)CCl,-6.5,0.2,1.8,-0.7,80.7*,4.6,91.7*,GSTO1 ABPP inh=4.0
COc1ccc(N)cc1-n1c(C)ccc1C,28.3,0.3,5.2,-1.6,44.6*,3.1,5.9,
O=C(CNc1ccc(Br)cc1)c1ccc(Br)s1,6.6,0.2,-2.2,-3.7,0.4,-0.9,nt,
Nc1c(Cl)ncnc1N/N=C/c1cccc(O)c1,24.9,2.0,2.1,3.3,45.1*,5.6,9.3,
COc1cc(/C=N/NC(=O)c2ccc(COc3cc(C)ccc3C(C)C)cc2)cc(OC)c1O,20.0,8.6,8.9,-3.4,21.8,-4.3,nt,
Cc1ccccc1NC(=O)Cc1nc(COC(=O)c2cccc(O)c2)cs1,-2.4,-5.0,nt,-5.6,nt,-9.5,nt,
O=[N+]([O-])c1cc([N+](=O)[O-])c2nonc2c1Nc1ccc(O)cc1,18.7,11.9,-0.7,5.0,64.9*,13.9,53.5*,
Oc1ccc(-c2cn3c(n2)SCC3)cc1O,8.2,-7.0,0.9,-2.6,53.4*,1.7,4.6,
